Results published in PubChem BioAssay AID588342 (National Center for Advancing Translational Sciences (NCATS), 2011).
“And” between values parts separate entries of the source, which are not always exact repeats. Identical values can stand only once. The campaign covered roughly 360,000 compounds. About 25,000 (6.9%) were called active. Inconclusive results (about 9%) are left out. The call rests on the fitted dose curve; in most records, active means well fitted inhibition curve with a large enough effect; inconclusive means small, poorly fitted or top-dose-only effect; inactive means flat fitted curve, though single readings scatter. What follows is part of a selection rich in actives, with near analogues and random picks from the rest. Entries that show only a call come without a potency. The source holds several records for some structures; these can differ, active in one and inactive in another.

Each compound was assayed against Luciferin 4-monooxygenase (Photinus pyralis) (UniProt P08659) (assay: qHTS profiling assay for firefly luciferase inhibitor/activator using purifed enzyme and Km concentrations of substrates (counterscreen for miR-21 project)). Conditions: purified FLuc, luminescence inhibition; series mostly up to 57.5 µM.
Sequence of Luciferin 4-monooxygenase (Photinus pyralis) (P08659 whole entry, looked up): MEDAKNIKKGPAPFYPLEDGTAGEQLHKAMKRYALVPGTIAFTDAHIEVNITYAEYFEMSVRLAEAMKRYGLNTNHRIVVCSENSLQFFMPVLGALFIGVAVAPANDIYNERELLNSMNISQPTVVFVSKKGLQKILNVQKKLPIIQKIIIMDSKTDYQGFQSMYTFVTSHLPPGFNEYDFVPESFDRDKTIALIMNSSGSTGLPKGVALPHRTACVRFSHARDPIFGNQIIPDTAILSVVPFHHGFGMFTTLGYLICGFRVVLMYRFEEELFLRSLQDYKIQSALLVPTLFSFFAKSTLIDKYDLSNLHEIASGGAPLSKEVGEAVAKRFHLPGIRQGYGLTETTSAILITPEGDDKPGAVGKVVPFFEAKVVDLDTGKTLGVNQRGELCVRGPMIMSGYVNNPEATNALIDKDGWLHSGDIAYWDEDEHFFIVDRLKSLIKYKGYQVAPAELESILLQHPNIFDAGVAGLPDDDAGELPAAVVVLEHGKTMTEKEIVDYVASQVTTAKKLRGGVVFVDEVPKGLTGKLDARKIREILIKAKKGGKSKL
Procedure, shortened: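 Purified P. pyralis luciferase, 10 nM final, with Km-level 10 uM D-luciferin and 10 uM ATP in 50 mM Tris acetate pH 7.5, 10 mM Mg acetate, 0.01% Tween-20, 0.05% BSA; 6-point qHTS titration about 60 µM downward; luminescence read.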
Further: nearly all actives have a fitted effect of over 55% in size.
Potency means the concentration at half of the fitted maximal effect.

| SMILES | Potency | activity change, negative = inhibition |
| --- | --- | --- |
| Cc1cc(NC(=O)c2ccco2)c(=O)n(Cc2c(F)cccc2Cl)c1 | inactive | – |
| CCN(c1ccccc1)S(=O)(=O)c1ccc(C(=O)Nc2nccs2)cc1 | inactive | – |
| O=C(Nc1ccc2c(c1)OCCO2)c1ccoc1 | 21.3 µM (active) | – |
| O=S(=O)(c1ccc(Br)cc1)c1nnn2c1nc(N1CCOCC1)c1sccc12 | inactive | – |
| O=C(CCS(=O)(=O)Cc1ccccc1)Nc1ccc2c(c1)OCCO2 | inactive | – |
| Cc1ccc(NC(=O)CNCc2ccccn2)cc1S(=O)(=O)N(C)C | inactive | – |
| COc1ccc(CCN=C2SCC(=O)N2Cc2ccccc2)cc1OC | inactive | – |
| CN(Cc1ccco1)S(=O)(=O)c1nnc(NC(=O)c2ccccc2)s1 | inactive and 23.9 µM (active) | – |
| COc1cccc(-c2nn(-c3ccccc3)cc2/C=C(\C#N)C(=O)NCCCn2ccnc2)c1 | inactive | – |
| COc1ccccc1C(=O)Oc1ccc(N2C(=O)CCC2=O)cc1 | inactive | – |
| O=C(N/N=C/c1cccnc1)c1cc2ccccc2cc1O | 5.36 µM (active) | – |
| O=C(Nc1ccc(-c2csc(Nc3cccc(C(F)(F)F)c3)n2)cc1)c1cccc(C(F)(F)F)c1 | inactive | – |
| CCCCN(CC)CCNC(=O)CCNC(=O)Cn1ccc2ccccc2c1=O | inactive | – |
| CC1=C(C(=O)OCc2ccccc2)C(c2ccc(C(F)(F)F)cc2)NC(=O)N1CCCCCC(=O)O (centres undefined) | inactive | – |
| COc1cc(OC)c(NC(=O)c2c3c(nn2C)-c2ccccc2SC3)cc1Cl | inactive | – |
| COc1ccccc1NC(=O)c1cc(Cl)nnc1Cl | inactive | – |
| CCOC(=O)COc1cc(O)c2c(=O)cc(-c3ccccc3)oc2c1 | inactive | – |
| COc1ccc(CCNCc2c(-c3ccccc3)n(C)c3ccccc23)cc1 | inactive | – |
| Cc1ccc(-c2nc(S(=O)(=O)c3ccc(C)cc3)c(N3CCCCCC3)o2)cc1 | inactive | – |
| CCC(=O)Nc1c(C)n[nH]c1C | inactive | – |
| COc1ccc(N(CC(=O)NC(C)(C)C)C(=O)c2ccco2)cc1 | inactive | – |
| COc1cc(OC)cc(C(=O)Nc2ccc3nc(Nc4cccc(C(F)(F)F)c4)cc(C)c3c2)c1 | inactive | – |
| COc1ccc(-c2[nH]nc(-c3ccccc3)c2-c2nc3ccccc3[nH]2)cc1 | inactive | – |
| NS(=O)(=O)c1cc(C(=O)NCCOc2ccccc2)c(Cl)cc1Cl | inactive | – |
| O=C(NC(=O)c1ccccc1N1CCCCC1)Nc1ccc(Br)cc1 | inactive | – |
| COc1ccc(NC(=O)N2CCCC(C(=O)Nc3ccccc3OC)C2)cc1 (centres undefined) | inactive | – |

| SMILES | Potency | activity change, negative = inhibition |
| --- | --- | --- |
| CCOC(=O)c1sc(NC(=O)CSc2ncccn2)c(C#N)c1C | inactive | – |
| O=C(CCS(=O)(=O)c1ccc2c(c1)NC(=O)CO2)Nc1cccc(C(F)(F)F)c1 | inactive | – |
| COc1ccccc1CNC(=O)CS(=O)(=O)c1cccc2nsnc12 | inactive | – |
| COc1ccc(S(=O)(=O)N2CCOCC2)cc1NC(=O)Cc1c(F)cccc1Cl | inactive | – |
| CN(CC(=O)NC(=O)Nc1ccccc1F)Cc1ccccc1 | inactive | – |
| CCOC(=O)c1nn(-c2cccc(C)c2)cc1C(=O)c1ccccc1 | 9.53 µM (active) | – |
| Fc1ccc2nc(Nc3nc4c(s3)CCCC4)sc2c1 | 3.01 µM (active) | – |
| Cc1ccccc1NC(=S)NC(=O)Cc1ccc(Cl)cc1 | inactive | – |
| CCC1CCCCN1C(=O)Nc1cccc(NC(=O)N2CCCCC2CC)c1 (centres undefined) | inactive | – |
| O=Cc1ccc(OCc2cn3ccccc3n2)cc1 | 12 µM (active) | – |
| COCCn1c(SCC(=O)c2cc(C)ccc2C)nc2cc(C(=O)NC3CCCC3)ccc2c1=O | inactive | – |
| C/C(N)=C(/C#N)C(=O)COC(=O)C1CCN(C(=O)c2ccc(Cl)cc2)CC1 | inactive | – |
| COc1ccc2c(c1)c(N1CCCC1=O)c(C(=O)Nc1ccccc1C(F)(F)F)n2C | inactive | – |
| CC(=O)c1sc(N)nc1C | inactive | – |
| Cc1ccc(-c2nn3c(=O)cc(CN4CCN(S(=O)(=O)c5ccc(Cl)cc5)CC4)nc3s2)cc1 | inactive | – |
| CCC(C)NC(=O)c1c(N)n(/N=C/c2cccs2)c2nc3ccccc3nc12 (centres undefined) | 3.01 µM (active) | – |
| Cc1ccccc1OC/C(O)=C(\C#N)c1nc2ccccc2[nH]1 | inactive | – |
| CC(C)Cn1cnc2c1c(=O)n(CC(O)c1ccccc1)c(=O)n2CC(C)C (centres undefined) | inactive | – |
| O=C(Nc1ccccc1F)c1cc(S(=O)(=O)N2CCCCC2)cs1 | – | 6.84% [at 2.3 µM] (inactive) |
| CCCNC(=O)c1ccc2c(c1)ncn2-c1ccc(C)cc1C | inactive | – |
| O=C(CCn1c(=O)c2sccc2n(Cc2ccc(F)cc2)c1=O)NCc1ccc2c(c1)OCO2 | inactive | – |
| CCCOc1ccc(C(=O)Nc2ccc3oc(-c4cccc(Cl)c4Cl)nc3c2)cc1 | inactive | – |
| CCCCN(C)CCCNC(=O)c1cc(-c2cccs2)nc2ccccc12 | inactive | – |
| CNC(=O)c1csc(Cc2c(Cl)sc3ccc(Cl)cc23)n1 | inactive | – |
| Cc1cccc(C)c1NC(=O)Nc1ccccc1-n1ccnc1 | inactive | – |
| O=C(NC(=S)Nc1ccc(NC(=O)c2cccs2)cc1)c1ccc([N+](=O)[O-])cc1 | inactive | – |

| SMILES | Potency | activity change, negative = inhibition |
| --- | --- | --- |
| S=C(NCCc1ccccc1)N1CCCCC1 | 16.9 µM (active) | – |
| Cc1c(NC(=O)c2cc(-c3ccc(Br)cc3)on2)c(=O)n(-c2ccccc2)n1C | inactive | – |
| CCCCCCSc1nsc(N)n1 | 26.9 µM (active) | – |
| CC(C)Cn1c(N)c(C(=O)COC(=O)C2CCCN2C(=O)c2cccs2)c(=O)n(C)c1=O (centres undefined) | inactive | – |
| CC(=O)N1CCN(C(=O)c2cc(-c3ccc(C)o3)nc3ccccc23)CC1 | 4.78 µM (active) | – |
| O=C1COc2ccc(C(=O)CSc3ccc(Br)cc3)cc2N1 | inactive | – |
| CCOc1ccc(S(=O)(=O)Nc2ccc(C(=O)NCCCN3CCCC3=O)cc2)cc1 | inactive | – |
| Cc1ccc(OC(=O)c2ccccc2C(=O)OCC(F)(F)C(F)F)cc1 | inactive | – |
| COc1ccc(CC(=O)c2ccc(O)cc2O)cc1OC | inactive | – |
| CN1C2CCC1/C(=C\c1ccccc1Cl)C(=O)/C2=C\c1ccccc1Cl | inactive | – |
| COc1cc(OC)c(C2C=C(C(=O)O)Nc3ncnn32)cc1OC (centres undefined) | inactive | – |
| CCC(C)NC(=O)c1ccc(NC(=O)CC2SC(N3CCCCC3)=NC2=O)cc1 (centres undefined) | inactive | – |
| CCOc1ccc(CCNC(=O)c2cc3c(=O)n(C)c4ccccc4c3n2C)cc1 | inactive | – |
| COc1ccc(C(=O)OCC(=O)N2CC(=O)Nc3ccccc32)cc1Br | inactive | – |
| Cc1ccc(-c2nc(-c3ccncc3)no2)c(C)c1 | 2.13 µM (active) | – |
| COc1ccc2nc(N3CCCC(O)C3)c(C#N)cc2c1 (centres undefined) | 7.57 µM (active) | – |
| Cc1cnc(NC(=O)c2ccc(Cl)nc2)s1 | 12 µM (active) | – |
| COc1ccc(NC(=O)CN(C)C(=O)Cc2coc3cc(C)c(C)cc23)cc1 | inactive | – |
| Brc1ccc(-c2nnc(-c3ccccc3)o2)o1 | 6.01 µM (active) | – |
| O=S(=O)(NCCCN1CCOCC1)c1ccc(F)c(Cl)c1 | inactive | – |
| CCOC(=O)N/N=C/c1cccnc1 | inactive | – |
| COc1ccc(C(=O)O/N=C(\N)c2ccccn2)cc1[N+](=O)[O-] | 12 µM (active) | – |
| Cc1ccc(-c2csc(NC3OC(=O)c4ccccc43)n2)cc1 (centres undefined) | inactive | – |
| Cc1c(C(=O)N/N=C/c2ccccc2)[nH]c2c([N+](=O)[O-])cccc12 | inactive | – |
| COc1ccc(N2CCN(C(=O)C3CCCN(C(=O)c4cc5sccc5n4C)C3)CC2)cc1 (centres undefined) | inactive | – |
| N#Cc1ccccc1Sc1ccccc1C(=O)OCC(=O)NC1CCCCC1 | inactive | – |

| SMILES | Potency | activity change, negative = inhibition |
| --- | --- | --- |
| CCOC(=O)C1CCN(c2csc3ccc(C)cc3c2=O)CC1 | 7.57 µM (active) | – |
| O=C(c1ccncc1)N1CCN(c2ccc3ccccc3n2)CC1 | inactive | – |
| CCOC(=O)c1c(NC(C)=O)c2c3c(sc2n1Cc1c(C)cc(C)cc1C)CCCC3 | inactive | – |
| CCNC(=O)c1cnn(-c2ccccc2)c1-c1ccccc1 | inactive | – |
| Cc1ccc(C)c(C(=O)COC(=O)Cn2[nH]c(=O)c3ccccc3c2=O)c1 | inactive | – |
| Cc1nc2cc(NCc3cccs3)ccc2n1C | 15.1 µM (active) | – |
| CN(C(=O)c1ccccn1)c1nnc(-c2ccccn2)s1 | 3.38 µM (active) | – |
| Cn1c(=O)sc2cc(NS(=O)(=O)c3ccc(C(C)(C)C)cc3)ccc21 | inactive | – |
| COc1cccc(NC(=O)NCCN2CCCCC2)c1 | inactive | – |
| COc1ccc(CCN2C(=O)c3oc4cc(C)cc(C)c4c(=O)c3C2c2ccccc2F)cc1OC (centres undefined) | inactive | – |
| COc1ccccc1C(=O)NCCC(=O)N(C)Cc1cccnc1 | inactive | – |
| Clc1ccc(-c2nnc(SCc3nc4ccccc4s3)o2)cc1 | 19 µM (active) | – |
| COc1cc2ccccc2cc1C(=O)Nc1ccc(NC(=O)c2cccs2)cc1 | inactive | – |
| c1ccc(CNc2ncnc3[nH]ncc23)cc1 | inactive | – |
| CS(=O)(=O)c1ccccc1C(=O)Nc1ccc2sccc2c1 | inactive | – |
| Cc1ccc(C)c(N2CCN(C(=O)Cn3nc(C)c4sc5ccccc5c4c3=O)CC2)c1 | inactive | – |
| Cc1cccc(NC(=O)CSc2nc3c(oc4ccccc43)c(=O)n2-c2ccc(F)cc2)c1 | inactive | – |
| CC(C)(c1ccccc1)c1ccc(OCCN2CCCC2)cc1 | inactive | – |
| COc1ccc(SCc2cc(=O)c3ccc(C)c(C)c3[nH]2)cc1 | inactive | – |
| NC(=O)CSc1nnc(NC(=O)c2ccc3ccccc3c2)s1 | 2.39 µM (active) | – |
| COc1ccc(-n2c(=O)c3sc4ccccc4c3n(CC(=O)Nc3cccc(C)c3)c2=O)cc1 | inactive | – |
| COc1ccccc1-c1cc2nc(C)c(CCC(=O)O)c(C)n2n1 | 15.1 µM (active) | – |
| COc1ccc(Cn2ccn(CC(=O)Nc3cc(C)ccc3C)c(=O)c2=O)cc1 | inactive | – |
| COc1ccc(Cn2c(C(=O)O)c(CNCCc3cccs3)c3ccc(OC)cc32)cc1 | inactive | – |
| Cc1ccc(S(=O)(=O)Nc2nc3ccccc3nc2N2CCc3ccccc3C2)cc1 | inactive | – |
| O=C(COC(=O)c1ccccn1)NNC(=O)c1ccc([N+](=O)[O-])cc1 | inactive | – |
